Laboratory results taken from PubChem BioAssay (NCATS).
Inconclusive results are not listed. The source made the active and inactive calls. Calls come from the whole dose curve; as a rule, active = well fitted curve in the direction sought with a large enough effect; inconclusive = small, poorly fitted or top-dose-only effect, or another doubt; inactive = no such curve, though single readings can be large; an effect the other way counts as inactive or inconclusive.

How the values were obtained:
[1] = SW1088 Cancer Cell Toxicity qHTS against the NCATS CANVASS Library (AID 1347350); note: nearly all actives have a fitted effect of over 75% in size
Method in brief: (§1)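 1000 cells/well seeded and rested 4 h at 37 °C before pin transfer of compounds in an 11-pnt series. Exposure 72 h at 37 °C/5% CO2; viability by CellTiter-Glo luminescence after 15 min at room temperature.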

[2] = U-118MG Cancer Cell Toxicity qHTS against the NCATS CANVASS Library (AID 1347351); conditions: U-118MG viability, CellTiter-Glo luminescence, 72 h; at 38.3 µM (top of the series)
Method in brief: as §1

[3] = COV-362 Cancer Cell Toxicity qHTS against the NCATS CANVASS Library (AID 1347352)
Method in brief: (§2)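 Using an ATP-based luminescent reagent after three days of treatment, toxicity is scored across an eleven-concentration range in wells holding 1000 cells each.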

[4] = A2780 Cisplatin Sensitive Ovarian Cancer Cell Toxicity qHTS against the NCATS CANVASS Library (AID 1347353); conditions: A2780 ovarian cancer viability, ATPLite luminescence, 72 h; at 46.1 µM (top of the series); note: nearly all actives have a fitted effect of over 60% in size
Method in brief: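 Quantitative HTS format: eleven compound concentrations applied to pre-seeded cells, 72 h incubation at 37 °C, then ATP detection by luminescence.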

[5] = UWB1.289-WTBRCA1 Cancer Cell Toxicity qHTS against the NCATS CANVASS Library (AID 1347354); conditions: UWB1.289-WTBRCA1 viability, CellTiter-Glo luminescence, 72 h; at 38.3 µM (top of the series)
Method in brief: as §2

[6] = HEK-293 Cancer Cell Toxicity qHTS against the NCATS CANVASS Library (AID 1347355); conditions: HEK-293 viability, CellTiter-Glo luminescence, 72 h; at 46.1 µM (top of the series); note: nearly all actives have a fitted effect of over 65% in size
Source text: Natural products and their derivatives continue to be wellsprings of nascent therapeutic potential. However, many laboratories have limited resources for biological evaluation, leaving their previously isolated or synthesized compounds largely or completely untested. To address this issue, the Canvass library of natural products was assembled (https://tripod.nih.gov/canvass), in collaboration with academic and industry researchers, for quantitative high-throughput screening (qHTS) across a diverse set of cell-based and biochemical assays. The pure (>85% purity by liquid chromatography/mass spectrometry [LC/MS]) Canvass library of 346 natural products were submitted by 45 academic laboratories and companies around the world. […] The library was formatted into 1536-well plates and evaluated in 50 qHTS (in an 11-pnt concentration series) bioassays with broad scope of disease-relevant mechanisms. The resulting data set from 50 different assays was then systematically analyzed to identify overall trends and specific natural products with interesting biological activities. […]
Cancer Cell Toxicity COV-362, OV-KATE, OV-SAHO, UWB1.289, UWB1.289-WTBRCA1, HEK-293, HPAF-II, Panc-1005, SW1088, and U-118MG-screen protocol. […] Luminescence signal was acquired via the ViewLux plate reader (PerkinElmer) using a clear filter, 2 second exposure and 2x binning settings.

[7] = HPAF-II 24hr Apoptosis Induction qHTS against the NCATS CANVASS Library (AID 1347356)
Method in brief: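 Using an 11-point qHTS format, HPAF-II cells in DMEM/10% FBS received compounds for 24 h; doxorubicin titration as control. Caspase-3/7 activity quantified by DEVD-luciferase luminescence.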

[8] = HEK293 18hr Apoptosis Induction qHTS against the NCATS CANVASS Library (AID 1347357)
Method in brief: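 Natural products applied to HEK293 for 18 hr; Caspase-Glo 3/7 readout.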

[9] = HPAF-II 12hr Apoptosis Induction qHTS against the NCATS CANVASS Library (AID 1347358)
Method in brief: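 Twelve-hour compound exposure of HPAF-II cells in DMEM with 10% FBS, then luminescent Caspase-Glo 3/7 detection after 15 min at room temperature; doxorubicin control.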

[10] = HEK293 24hr Apoptosis Induction qHTS against the NCATS CANVASS Library (AID 1347359)
Method in brief: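 Caspase-3/7 activation measured as luminescence from the DEVD-based Caspase-Glo reagent, 15 min at room temperature, following 24-hour compound treatment of HEK293 cells.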

Measured: outcome

NCC(O)c1ccc(O)cc1 (stereo not given)
inactive: all assays above
